Screening data from PubChem BioAssay.
Only some compounds are listed: those with a hit (about 3.8% of all), similar ones and a draw of the others.
VDR inhibitor = Inhibitors of the vitamin D receptor (VDR): qHTS | Vitamin D3 receptor (Homo sapiens), P11473 | VDR-SRC2-3 peptide fluorescence polarization, 2 h | Potency, µM, for the others: max response, negative = inhibition, hits mostly inhibitors | 400,000 compounds, 0.93% hits; note: potency is the fitted concentration of half-maximal effect; % is set by controls: 0 for no effect and ±100 for the full control effect
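Two reagent solutions held at 4 deg C in the dark were dispensed, compounds pinned at 23 nl, and the mixture incubated 2 h at room temperature. Read-out: fluorescence polarization of VDR–SRC2-3 peptide binding.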
KCNH2 WT inh = qHTS for Inhibitors of KCHN2 3.1: Wildtype qHTS. activity change, % at 1.84 µM. 340,000 compounds, 0.37% hits. U2OS, BacMam KCNH2, thallium flux FluxOr; hits give low values. Voltage-gated inwardly rectifying potassium channel KCNH2 (Homo sapiens), Q12809;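 active = maximum activity change below -70%; inconclusive = maximum activity change between -70% and -50%; inactive = maximum activity change above -50%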; note: % is set by controls: 0 for no effect and ±100 for the full control effect
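U2OS cells transduced with wild-type KCNH2 virus are loaded with FluxOr dye for 45 min, and thallium flux is measured in kinetic reads before and after stimulation buffer. Rate constants are normalized to DMSO controls.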
PLK1 PBD inh = qHTS for Inhibitors of PLK1-PDB (polo-like kinase 1 - polo-box domain): Primary Screen. Serine/threonine-protein kinase PLK1 (Homo sapiens), P53350. Plk1 PBD binding of FITC phosphopeptide, fluorescence polarization. Potency, µM, for inactives: max response, negative = inhibition, most hits filed as inhibitors. 360,000 compounds, 2.8% hits; note: potency is the fitted concentration of half-maximal effect; series mostly up to about 57 µM; % is set by controls: 0 for no effect and ±100 for the full control effect; nearly all actives have a fitted effect of over 65% in size
Target sequence (P53350 whole entry, looked up, the tested form may be a part): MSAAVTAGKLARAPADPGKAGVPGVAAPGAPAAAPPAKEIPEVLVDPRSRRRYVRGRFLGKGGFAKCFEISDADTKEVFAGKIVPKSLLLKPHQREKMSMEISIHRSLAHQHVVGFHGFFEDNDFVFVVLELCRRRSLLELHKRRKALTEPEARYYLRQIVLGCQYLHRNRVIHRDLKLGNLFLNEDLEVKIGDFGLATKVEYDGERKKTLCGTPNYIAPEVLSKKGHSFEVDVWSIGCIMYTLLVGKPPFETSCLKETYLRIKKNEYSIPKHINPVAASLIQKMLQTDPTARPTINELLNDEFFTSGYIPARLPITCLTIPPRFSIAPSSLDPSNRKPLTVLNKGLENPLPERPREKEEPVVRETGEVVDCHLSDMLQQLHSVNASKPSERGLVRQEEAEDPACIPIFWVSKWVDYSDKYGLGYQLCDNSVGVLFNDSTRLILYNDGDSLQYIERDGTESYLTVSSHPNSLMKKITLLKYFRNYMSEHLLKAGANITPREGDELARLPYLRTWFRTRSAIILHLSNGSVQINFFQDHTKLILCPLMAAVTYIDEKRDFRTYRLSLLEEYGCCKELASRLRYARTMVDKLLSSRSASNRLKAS
KCNH2 3.1 inh = qHTS for Inhibitors of KCHN2 3.1: Mutant qHTS | 340,000 compounds, 0.95% hits | activity change, % (tested at about 1.8 µM) | Potassium voltage-gated channel subfamily H member 2, brain isoform KCNH2 3.1 (human) | U2OS KCNH2 3.1, thallium flux FluxOr; hits give low values;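 active = maximum activity change below -70%; inconclusive = maximum activity change from -70% to -50%; inactive = maximum activity change above -50%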;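 note: thallium influx rate constant from kinetic fluorescence after stimulation buffer; % is set by controls: 0 for no effect and ±100 for the full control effect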
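Channel expression came from 3.1 mutant virus (1.77 x 10^8 /mL) applied to suspended U2OS cells for 4 h. Flux was tracked with FluxOr dye plus Red40 quencher, and kinetic rate constants normalized to controls.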
MBNL1-CUG inh = qHTS Assay for Inhibitors of MBNL1-poly(CUG) RNA binding | TR-FRET MBNL1-His/biotin-(CUG)12 binding, 665/545 ratio | Potency, µM (top dose mostly 57.5 µM), for the others: top-dose activity change, negative = inhibition, hits mostly inhibitors | 280,000 compounds, 0.036% hits | AID 2675, 2010; active = well fitted inhibition curve with a large enough effect in the signal ratio, with a control signal flat, not every such curve was filed as active; inconclusive = small, poorly fitted or top-dose-only effect, or effect the other way, or a change in a side signal; inactive = no such curve, though single readings can be large or run the other way; the % refers to the signal ratio; note: potency is the fitted concentration of half-maximal effect; % is set by controls: 0 for no effect and ±100 for the full control effect
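Ratiometric TR-FRET (665 over 545 nm, excitation 340 nm) tracks disruption of MBNL1-His/biotin-(CUG)12 complex after 60 min at room temperature, with compounds at 92 nM to 58 uM final.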
CBFb RUNX1 block = qHTS Assay for Compounds Blocking the Interaction Between CBF-beta and RUNX1 for the Treatment of Acute Myeloid Leukemia. Runt-related transcription factor 1 (Homo sapiens) + Core-binding factor subunit beta …. AlphaScreen CBFb-His/RUNX1-biotin binding, biochemical. Potency, µM (top dose mostly 59.8 µM), for inactives: at the highest dose activity, negative = inhibition, most hits filed as inhibitors. 230,000 tested, under 10 active; note: % of control where 0% means no effect
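CBFb-His/RUNX1-biotin, 30 nM each, preincubated 20 min RT; compound 15 min RT; Ni + streptavidin beads 50 ng each, 90 min RT; AlphaScreen read.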
* hit, by the source's call; ? = inconclusive; · = no result given; ! = not confirmed by another sample. Unless noted, calls come from the whole dose curve; as a rule, active = well fitted curve in the direction sought with a large enough effect; inconclusive = small, poorly fitted or top-dose-only effect, or another doubt; inactive = no such curve, though single readings can be large; an effect the other way counts as inactive or inconclusive.

SMILES	VDR inhibitor	KCNH2 WT inh	PLK1 PBD inh	KCNH2 3.1 inh	MBNL1-CUG inh	CBFb RUNX1 block
COc1cccc(-n2nc(C#N)c(Cl)cc2=O)c1	32µM*	-6	?	4	?	4%
CC(C)(C)OC(=O)N1CCC(c2c(C(=O)NCCN3CCOCC3)cnn2-c2cccc(F)c2)CC1	-2%	·	·	·	·	·
COc1ccc(/C=C/C(=O)Nc2ccc3nc(N4CCC(C)CC4)cc(C)c3c2)cc1OC	-19%	·	·	·	·	·
O=C(CSc1ccc(Cl)cc1)c1ccco1	?	-1	9.5µM*	-5	21%	5%
O=C(NCCCn1ccnc1)C(Cc1ccc([N+](=O)[O-])cc1)N1C(=O)c2ccccc2C1=O (stereo unspecified)	16%	-119*	-5%	-88*	24%	-5%
O=C(/C=C/c1ccc(O)cc1)c1ccccc1O	5.6µM*	·	·	·	·	2%
CCOc1ccc(NC(=O)CN2CCN(CC(=O)Nc3ccccc3OCC)CC2)cc1	12%	·	·	·	·	·
O=[N+]([O-])c1ccc(O)c(C2=NNC(c3ccccc3F)C2)c1 (stereo unspecified)	79µM*	5	?	5	9%	-16%
COc1ccccc1CNS(=O)(=O)c1ccc2c(c1)NC(=O)C(C)C(=O)N2 (stereo unspecified)	-9%	·	·	·	·	·
N#C/C(=C/c1ccc(N2CCCCCC2)o1)c1cccc(F)c1	45µM*	22	-10%	-30	4%	10%
CC1=C([N+](=O)[O-])C(c2ccc3c(c2)OCO3)N(C)C(=O)N1C (stereo unspecified)	?	21	8.4µM*	9	?	·
O=C(N/N=C/c1ccc(O)c(O)c1O)/C(=C/c1ccc([N+](=O)[O-])cc1)NC(=O)c1ccccc1	?	6	9.5µM*	-13	?	·
Cc1ccccc1C(=O)Nc1sc(C)c(C)c1C(=O)c1ccccc1	?	-6	21µM*	-27	9%	-21%
Cc1ccc(CNC(=O)CC(C)S(=O)(=O)c2ccc3c(c2)NC(=O)CO3)cc1 (stereo unspecified)	-15%	-3	-8%	-5	-4%	·
COc1ccc(NS(=O)(=O)c2ccc(Oc3ncccn3)cc2)cc1	-12%	4	-1%	1	0%	6%
Cc1ccc(Nc2nc(N)nc(CN3CCN(C(=O)c4ccco4)CC3)n2)cc1Cl	-15%	-10	-9%	-94*	-8%	3%
CCOC(=O)N1CCC(NC(=O)CS(=O)(=O)Cc2nc(-c3ccc(OC)cc3)oc2C)CC1	?	-3	21µM*	-21	-1%	·
COc1ccc(NC2=C(Cl)C(=O)N(CCc3ccccc3)C2=O)c(OC)c1	-11%	-3	-12%	19	·	-1%
S=c1[nH]nc(C2CCCCC2)n1/N=C/c1cccc(Br)c1	2%	-3	-14%	-3	-8%	·
COc1ccc(N2CCN(CCCn3c(=S)[nH]c4ccccc4c3=O)CC2)cc1	6%	-118*	2%	-80*	-1%	·
COC(=O)C1=C[C@@H](C(=O)OC)[C@H]2C3=C(C(=O)[C@@]2(C)NC(=O)c2ccccc2)[C@H](C)C(C(=O)OC)=C(C(=O)OC)[C@@H]3C1	-26%	·	·	·	·	-12%
Cc1ccc(S(=O)(=O)N2[C@@H](c3ccc(Cl)cc3)C(C(=O)O)=CC[C@H]2c2ccc(Cl)cc2)cc1	-23%	-9	?	10	·	·
CC1=NN(c2ccc(Cl)cc2)C(=O)C1C(c1ccccc1O)c1c(C)[nH]n(-c2ccc(Cl)cc2)c1=O (stereo unspecified)	-69%	6	24µM*	10	-15%	-5%
Cc1ccc(S(=O)(=O)Nc2ccc(Nc3ccccc3)cc2)cc1	-2%	-2	7%	-2	3%	·
COc1ccccc1-c1ccc(C(=O)O)o1	?	-11	-11%	7	-5%	2%
SMILES	VDR inhibitor	KCNH2 WT inh	PLK1 PBD inh	KCNH2 3.1 inh	MBNL1-CUG inh	CBFb RUNX1 block
COc1ccc(NC(=O)c2ccc(COc3ccccc3OC)o2)cc1OC	-16%	-11	30µM*	2	1%	-2%
COc1cccc(-n2nnnc2SCC(=O)Nc2ccccc2OC)c1	3%	-4	-1%	-4	-1%	·
O=C(c1ccc2c(c1)OCCO2)N(Cc1cccnc1)c1nc2ccc(F)cc2s1	-4%	·	·	·	·	·
COCCCNC(=O)c1sc2nc(C)c(C(=O)Nc3ccc(C)cc3C)c(-c3ccc(Cl)cc3)c2c1N	-8%	·	·	·	·	·
CCOc1ccccc1NC(=O)CSc1nc2ccccc2nc1Cc1ccc(C)cc1	-4%	·	·	·	·	·
O=S(=O)(Nc1ccc(Cl)cc1)c1ccc(N2CCOCC2)c(NC(=S)NCCN2CCOCC2)c1	?	1	1.7µM*	11	-5%	-2%
Cc1ccc(S(=O)(=O)c2c(C)nn(-c3ccccc3)c2OC(=O)c2ccccc2F)cc1	-12%	·	·	·	·	·
O=C(N/N=C/c1cc(Cl)c(O)c(Cl)c1)c1cc2c(ccc3ccccc32)o1	-19%	2	24µM*	-5	?	·
COc1cccc(CNC(=O)C2CCN(C(=O)N3CCOc4ccc(Cl)cc43)CC2)c1OC	2%	·	·	·	·	·
O=S(=O)(CCSc1ccccn1)c1nc2ccccc2s1	?	-10	6.7µM*	-13	-4%	7%
O=C(O)CCSc1ncnc2sc(-c3ccccc3)cc12	-12%	-3	17µM*	4	·	-22%
O=S(=O)(NCCO)c1ccc2c(c1)Cc1cc(S(=O)(=O)NCCO)ccc1-2	-13%	0	6%	7	-8%	·
N#Cc1cc(-c2ccc(Cl)cc2)cnc1Sc1ccccc1	1%	8	2%	-79*	1%	2%
S=c1[nH]nc(-c2ccc(Cl)cc2Cl)n1-c1ccc2c(c1)OCCO2	-6%	0	27µM*	6	-6%	-7%
COc1ccc(N2CCN(C(=O)c3ccc(N(C)S(=O)(=O)c4ccc(C)cc4)cc3)CC2)cc1	-6%	27	-9%	-4	-3%	3%
